# Reference: PubChem BioAssay AID2549 (National Center for Advancing Translational Sciences (NCATS), 2010)
# Values joined by “and” are separate entries in the source; they are usually repeats but may differ in a detail not shown here. Identical values can stand only once. About 1,300 (0.54%) of roughly 240,000 compounds were called active. Roughly 1% stayed inconclusive and do not appear here. The call rests on the fitted dose curve; in most records, active means well fitted inhibition curve with a large enough effect; inconclusive means small, poorly fitted or top-dose-only effect; inactive means flat fitted curve, though single readings scatter. The entries come from a sample that favours actives as a whole. Where a structure was tested more than once in an assay, its records may differ in their call.
# Biological target: ATP-dependent DNA helicase Q1 (Homo sapiens) (UniProt P46063)
# Sequence (P46063 whole entry, looked up): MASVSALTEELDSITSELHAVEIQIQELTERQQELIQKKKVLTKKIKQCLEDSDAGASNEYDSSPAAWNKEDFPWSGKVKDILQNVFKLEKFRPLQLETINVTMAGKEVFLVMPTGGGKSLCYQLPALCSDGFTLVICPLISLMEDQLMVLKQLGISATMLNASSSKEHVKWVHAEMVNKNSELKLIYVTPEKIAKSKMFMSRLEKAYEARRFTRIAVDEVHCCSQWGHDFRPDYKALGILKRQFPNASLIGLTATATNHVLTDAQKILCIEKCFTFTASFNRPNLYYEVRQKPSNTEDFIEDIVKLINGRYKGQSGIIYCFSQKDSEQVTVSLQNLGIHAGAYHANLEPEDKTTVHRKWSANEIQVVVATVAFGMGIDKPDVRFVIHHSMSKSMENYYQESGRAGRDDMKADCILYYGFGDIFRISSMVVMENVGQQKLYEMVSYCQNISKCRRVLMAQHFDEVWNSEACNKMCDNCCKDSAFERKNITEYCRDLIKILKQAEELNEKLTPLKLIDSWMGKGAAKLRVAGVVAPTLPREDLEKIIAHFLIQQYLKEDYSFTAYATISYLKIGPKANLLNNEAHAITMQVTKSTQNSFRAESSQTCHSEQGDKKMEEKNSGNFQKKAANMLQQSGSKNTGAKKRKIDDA
# Assay: qHTS Assay for Inhibitors of RecQ-Like Dna Helicase 1 (RECQ1); further: nearly all actives have a fitted effect of over 30% in size;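 on activity, negative = inhibition: plate controls were vehicle for no effect and no enzyme for full effect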
# Conditions: RECQ1 DNA unwinding, red fluorescence kinetic read; series mostly up to 57.3 µM; activity, negative = inhibition: at the top concentration
# How it was run: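 RECQ1T1 50 nM; forked duplex (20 bp + 30-nt ss tails) 200 nM, ATP 2 mM final; pH 8.0, 2 mM MgCl2, 2.5 ug/ml poly(dI-dC); 15 min compound preincubation; discontinuous kinetic read over 2 h at RT.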
# Potency means the concentration at half of the fitted maximal effect.
Molecule,"activity, negative = inhibition",Potency,outcome
O=C(O)c1ccc(/C=N/NC(=S)NCc2ccccc2)cc1,,,inactive
CCCCCC(O)c1cccc(OCc2ccc3ccccc3n2)c1 (stereo unspecified),,inactive and 28.2 µM (active),
COC(=O)CCc1ccccc1S(=O)(=O)N(CCC(=O)OC)Cc1ccccc1,-5.73% (inactive),,
c1ccc(CSc2nnc(-c3ccco3)c(-c3ccco3)n2)cc1,,11.2 µM (active),
CC(=O)c1ccc(S(=O)(=O)N2CCN(C(=O)/C=C/c3ccc4ccccc4n3)CC2)cc1,,25.1 µM (active),
C[C@@H]1O[C@@H](OC[C@H]2O[C@@H](Oc3cc(O)c4c(c3)O[C@H](c3ccc(O)c(O)c3)CC4=O)[C@H](O)[C@@H](O)[C@@H]2O)[C@H](O)[C@H](O)[C@H]1O,-12.6% (inactive),,
CCC1=NN2C(=N)/C(=C/c3cc(C)n(-c4ccccc4)c3C)C(=O)N=C2S1,,,inactive
C=CCNC(=S)NNC(=O)c1cc(Cl)ccc1OC,-9.23% (inactive),,
COc1cccc(C(=O)Nc2c3c(nn2-c2cccc(C)c2C)CS(=O)(=O)C3)c1OC,-0.603% (inactive),,
COc1ccc(NC(=O)Nc2ccc3nsnc3c2)cc1,-33.9% (inactive),,
Cc1ccc(Nc2c3c(nc4ccccc24)CCC3)cc1,-5.59% (inactive),,
Cc1ccc(-n2nc3c(c2NC(=O)c2ccc4c(c2)OCO4)CSC3)c(C)c1,0.297% (inactive),,
CCOC(=O)C(C)Sc1nnc(CSc2nc3nc(C)cc(C)n3n2)o1 (stereo unspecified),-0.989% (inactive),,
O=C1c2cccc(OCC(=O)N3N=C(c4cccs4)CC3c3ccc(F)cc3)c2CCN1Cc1ccccc1 (stereo unspecified),,,inactive
CCCn1c(C(O)c2ccc(OCC)cc2)nc2ccccc21 (stereo unspecified),-5.82% (inactive),,
Cc1ccccc1-c1nnc(SCC(=O)NCc2ccc3c(c2)OCO3)n1C,,,inactive
C=CCn1c(=S)[nH]c2scc(-c3ccco3)c2c1=O,,31.6 µM (active),
NCCCCC(N)C(=O)O (stereo unspecified),-3.84% (inactive),,
Cc1cc(=O)[nH]c(S)c1C#N,,22.4 µM (active),
CC12CCC(C(=O)N(c3cccc(Cl)c3)C1=O)C2(C)C (stereo unspecified),3.9% (inactive),,
COc1ccc(CCNC(=O)CSc2nnc(CNC(=O)c3cccs3)o2)cc1OC,,inactive,
O=C(CSC1=Nc2ccccc2C2=NC(CC(=O)NCc3ccco3)C(=O)N12)NCc1ccco1 (stereo unspecified),9.12% (inactive),,
CS(=O)(=O)c1ccc2c(c1)SC1=NC(=O)/C(=C/c3ccco3)C(=N)N12,,28.2 µM (active),
O=P(O)(O)C(O)c1ccc2ccccc2c1 (stereo unspecified),-4.2% (inactive),,

Molecule,"activity, negative = inhibition",Potency,outcome
O=C(NCc1ccccn1)[C@]1(C(F)(F)F)C[C@H](CCc2ccccc2)CCCO1,,,inactive
CC[C@H](C)[C@H](NC(=O)[C@H](Cc1ccc(O)cc1)NC(=O)[C@@H](NC(=O)[C@H](CCCN=C(N)N)NC(=O)[C@@H](N)CC(=O)O)C(C)C)C(=O)N[C@@H](Cc1cnc[nH]1)C(=O)N1CCC[C@H]1C(=O)N[C@@H](Cc1ccccc1)C(=O)O,14.2% (inactive),,
O=C(CCCN1C(=O)/C(=C/c2ccco2)SC1=S)Nc1ccccc1,-20% (inactive),,
COc1ccc(NC(=O)Cn2c(=O)n(Cc3ccco3)c(=O)c3ccccc32)cc1,,,inactive
Nc1ccc2nc3c(=O)[nH]c(=S)[nH]c3nc2c1,,7.94 µM (active),
COc1ccc(/C=N/NC(=O)c2ccncc2)cc1CN1CCCc2ccccc21,,,inactive
CCOC(=O)CC1C(=O)NCCN1c1nc2c(C)cccn2c(=O)c1/C=C1\SC(=S)N(C(C)CC)C1=O (stereo unspecified),,35.5 µM (active),
S=c1[nH]c2ccccc2c2ccccc12,-10.8% (inactive),,
Brc1ccc(CSc2ccc(-c3ccco3)nn2)cc1,,,inactive
CCOCCOC(=O)C(C)Oc1ccc(Oc2ncc(C(F)(F)F)cc2Cl)cc1 (stereo unspecified),-19.4% (inactive),,
Cc1ccc(S(=O)(=O)N2CCC(=O)N([C@H](COCc3ccccc3)Cc3ccccc3)CC2)cc1,-4.94% (inactive),,
Cc1cccn2c(=O)c(/C=C3\SC(=S)N(CC(C)C)C3=O)c(NCCCOC(C)C)nc12,2.64% (inactive),,
CC(C)(C)N(Cc1ccccc1)C(=O)COC(=O)CCc1c[nH]c2ccccc12,-1.03% (inactive),,
Cc1sc2nc(CSCC(=O)Nc3c(Cl)cccc3Cl)[nH]c(=O)c2c1C,-7.69% (inactive),,
CCCN1CCC(=O)N(C(CSc2ccc(C)cc2)Cc2ccccc2)CC1 (stereo unspecified),-7.14% (inactive),,
O=C(NN1C(=O)C2C(C1=O)C1C=CC2C12CC2)c1ccccc1Cl (stereo unspecified),-3.11% (inactive),,
Oc1ccc(-c2c(-c3ccccc3)nn3c(C(F)(F)F)cc(C(F)(F)F)nc23)cc1,8.87% (inactive),,
CSc1ccccc1N1CCN(CCCCCC(=O)NC2CCCc3ccccc32)CC1 (stereo unspecified),-8.54% (inactive),,
COc1ccc(C2/C=C\CN(Cc3ccco3)C(C)C(=O)N2Cc2ccc(F)cc2)cc1 (stereo unspecified),-12.4% (inactive),,
CCOC(=O)CC1C(=O)NCCN1C(=O)COc1ccc(Br)cc1C (stereo unspecified),-8.2% (inactive),,
O=C(NCc1ccccn1)c1ccc2nc(-c3ccco3)c(-c3ccco3)nc2c1,,15.8 µM (active),
CCC(C)(C)NC(=O)c1cc([N+](=O)[O-])ccc1N1CCCCC1,-6.6% (inactive),,
CCCCOC(=O)c1ccc(NC(c2ccc(C)cc2)P(=O)(OC)OC)cc1 (stereo unspecified),,17.8 µM (active),
CCC(C)NC(=O)CSC1=Nc2ccccc2C2=NC(CCC(=O)NCc3ccco3)C(=O)N12 (stereo unspecified),-4.68% (inactive),,

Molecule,"activity, negative = inhibition",Potency,outcome
Cc1noc(C)c1-c1ccc2ncnc(NCc3ccc4[nH]ccc4c3)c2c1,,,inactive
CCOc1ccccc1/C=c1\sc2nc(-c3ccco3)nn2c1=O,-5.09% (inactive),,
O=C1OCCN1C(=O)[C@H]1[C@H](c2ccc(Cl)cc2)C(c2cccc(Cl)c2)=NN1c1ccc(Br)cc1,,25.1 µM (active),
Cc1cc(N(C)C)nc(Cl)n1,-18.3% (inactive),,
O=C(NCc1ccccn1)c1cc(-c2ccccc2Cl)on1,-5.28% (inactive),,
Cc1ccc(NC(=O)CSc2nc(CSc3ccc(C)cc3)cc(=O)[nH]2)cc1,34.7% (inactive),,
O=C(CSc1ccc(-c2ccco2)nn1)NCc1ccc2c(c1)OCO2,,28.2 µM (active),
C=C1/C(=C\C=C2\CCCC3(C)C2CCC3C(C)/C=C/C(O)C2CC2)CC(O)CC1O (stereo unspecified),,,inactive
CCc1nnc(NC(=O)c2cccc(S(=O)(=O)N(C)c3ccc(OC)cc3)c2)s1,,,inactive
CN(C)S(=O)(=O)Oc1ccccc1C(=O)Nc1ccccc1Cl,2.71% (inactive),,
O=C(NCc1ccccc1)C1=C[C@H](C2CC2)C[C@H](OCc2ccc(CO)cc2)O1,-0.989% (inactive),,
CCOC(=O)C1=NOC(Cn2cc(C(C)=O)c(=O)[nH]c2=O)C1 (stereo unspecified),,,inactive
CCOC(=O)Cn1c(=O)sc2cccc(Cl)c21,5.27% (inactive),,
O=[N+]([O-])c1cccc(Nc2c3ccccc3nc3ccccc23)c1,-1.8% (inactive),,
c1ccc(CN2CCC(N=C3NN=C(c4ccc5c(c4)OCCO5)CS3)CC2)cc1,-3.29% (inactive),,
Cc1ccc(NC(=O)CSc2nnc(CNC(=O)c3ccccc3F)o2)cc1,-3.3% (inactive),,
COC(OC)c1ccnc(SCc2ccccc2Cl)n1,,,inactive
CC[C@H](C)[C@H](NC(=O)[C@H](CCCNC(=N)N)NC(=O)[C@H](CCCNC(=N)N)NC(=O)[C@H](CC(C)C)NC(=O)[C@H](Cc1ccccc1)NC(=O)CNC(=O)CNC(=O)[C@@H](N)Cc1ccc(O)cc1)C(=O)N[C@@H](CCCNC(=N)N)C(=O)N1CCC[C@H]1C(=O)N[C@@H](CCCCN)C(=O)N[C@@H](CC(C)C)C(=O)N[C@@H](CCCCN)C(=O)N[C@@H](Cc1c[nH]c2ccccc12)C(=O)N[C@@H](CC(=O)O)C(=O)N[C@@H](CC(N)=O)C(=O)N[C@@H](CCC(N)=O)C(=O)O,-6.92% (inactive),,
COc1ccc(CC(N)C(=O)NC2C(O)[C@H](n3cnc4c(N(C)C)ncnc43)O[C@@H]2CO)cc1 (stereo partly specified),,,inactive
COc1ccc(Cl)cc1C(=O)NNC(=S)NC1CCCC1,21.4% (inactive),,
H-EHIPA-OH,-4.14% (inactive),,
COc1ccc(C(CCN2CCOCC2)c2c(OC)cc(OC)c3c2OC(=O)CC3c2ccc(OC)cc2)cc1 (stereo unspecified),-5.93% (inactive),,
O=C(N/N=C/c1sc(N2CCCCC2)nc1-c1cccs1)c1cccnc1,,10 µM (active),
